Data taken from the supplement of paper PMC8728848.
Many of the other results were omitted from the sample, so the strongest signals are more common in it than they were.

Assays:
Assay in all cases: glycan array binding signal (z-score within array); higher = stronger binding
Details in all cases: glycan notation: IUPAC condensed, linker removed
[1] = biological target: Fuc(a1-2)Gal(b1-4)GlcNAc(b1-3)[Fuc(a1-3)[Gal(b1-4)]GlcNAc(b1-6)]Gal(b1-4)Glc
Outline: (§1)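 Negative Z-scores can be read as non-binding. The Z-score is calculated within each array and then averaged across arrays of one protein sequence at different concentrations or buffers and across linkers. Arrays, 3228 in all, were curated from the Consortium for Functional Glycomics database and kept only where the protein sequence was available.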

[2] = biological target: Fuc(a1-2)Gal(b1-4)[Fuc(a1-3)]GlcNAc(b1-2)[Fuc(a1-2)Gal(b1-4)[Fuc(a1-3)]GlcNAc(b1-4)]Man(a1-3)[Fuc(a1-2)Gal(b1-4)[Fuc(a1-3)]GlcNAc(b1-2)Man(a1-6)]Man(b1-4)GlcNAc(b1-4)GlcNAc
Outline: as §1

[3] = biological target: Fuc(a1-2)[Gal(a1-3)]Gal(b1-4)GlcNAc(b1-3)[Fuc(a1-2)[Gal(a1-3)]Gal(b1-4)GlcNAc(b1-6)]GalNAc
Outline: as §1

[4] = biological target: Fuc(a1-2)[Gal(a1-3)]Gal(b1-4)[Fuc(a1-3)]GlcNAc(b1-3)GalNAc
Outline: as §1

[5] = biological target: Fuc(a1-2)[GalNAc(a1-3)]Gal(b1-3)GlcNAc(b1-6)GalNAc
Outline: as §1

[6] = biological target: Fuc(a1-2)[GalNAc(a1-3)]Gal(b1-4)[Fuc(a1-3)]GlcNAc(b1-3)GalNAc
Outline: as §1

[7] = biological target: Fuc(a1-3)[Gal(b1-4)]GlcNAc(b1-2)Man(a1-3)[Fuc(a1-3)[Gal(b1-4)]GlcNAc(b1-2)Man(a1-6)]Man(b1-4)GlcNAc(b1-4)[Fuc(a1-6)]GlcNAc
Outline: as §1

[8] = biological target: Fuc(a1-3)[Gal(b1-4)]GlcNAc(b1-3)Gal(b1-4)[Fuc(a1-3)]GlcNAc
Outline: as §1

[9] = biological target: Fuc(a1-3)[Gal(b1-4)]GlcNAc(b1-6)[Gal(b1-3)GlcNAc(b1-3)]Gal(b1-4)Glc
Outline: as §1

[10] = biological target: Fuc(a1-3)[Gal3S(b1-4)]GlcNAc6S
Outline: as §1

[11] = biological target: Fuc(a1-3)[GalNAc(b1-4)]GlcNAc6S
Outline: as §1

[12] = biological target: Gal(a1-3)Gal(b1-3)GlcNAc(b1-2)Man(a1-3)[Gal(a1-3)Gal(b1-3)GlcNAc(b1-2)Man(a1-6)]Man(b1-4)GlcNAc(b1-4)GlcNAc
Outline: as §1

[13] = biological target: Gal(a1-3)Gal(b1-3)[Fuc(a1-4)]GlcNAc(b1-2)Man(a1-3)[Gal(a1-3)Gal(b1-3)[Fuc(a1-4)]GlcNAc(b1-2)Man(a1-6)]Man(b1-4)GlcNAc(b1-4)GlcNAc
Outline: as §1

Gal(a1-3)Gal(b1-4)GlcNAc = biological target: Gal(a1-3)Gal(b1-4)GlcNAc
Outline: as §1

[14] = biological target: Gal(a1-4)Gal(b1-4)GlcNAc(b1-2)Man(a1-3)[Gal(a1-4)Gal(b1-4)GlcNAc(b1-2)Man(a1-6)]Man(b1-4)GlcNAc(b1-4)GlcNAc
Outline: as §1

Gal(b1-3)Gal(b1-4)GlcNAc = biological target: Gal(b1-3)Gal(b1-4)GlcNAc
Outline: as §1

Gal(b1-3)GalNAc = biological target: Gal(b1-3)GalNAc
Outline: as §1

[15] = biological target: Gal(b1-3)GlcNAc(b1-3)Gal(b1-4)Glc
Outline: as §1

[16] = biological target: Gal(b1-3)GlcNAc(b1-3)Gal(b1-4)GlcNAc
Outline: as §1

[17] = biological target: Gal(b1-3)[Fuc(a1-4)]GlcNAc(b1-2)Man
Outline: as §1

[18] = biological target: Gal(b1-3)[Fuc(a1-4)]GlcNAc(b1-3)Gal(b1-3)[Fuc(a1-4)]GlcNAc
Outline: as §1

[19] = biological target: Gal(b1-3)[Fuc(a1-4)]GlcNAc(b1-6)GalNAc
Outline: as §1

[20] = biological target: Gal(b1-4)GlcNAc(b1-2)[Gal(b1-4)GlcNAc(b1-4)]Man(a1-3)[Gal(b1-4)GlcNAc(b1-2)Man(a1-6)]Man(b1-4)GlcNAc(b1-4)GlcNAc
Outline: as §1

B1: B936 (Bifidobacterium sp) (protein)
chain: MKNWKKAIALVASAAALVSVAACGPSNAGGSSDSGKKTVGFVAVGPEGGFRTANEKDIQKAFEDAGFDLTYSPTQNNDQQKQIQAFNKFVNDEVDAIILSSTEDSGWDDSLKKAAEAEIPVFTVDRNVDVKDAEAKKAIVAHIGPSNVWCGEQAAEFVNKNFPDGANGFILEGPAGLSVVKDRGTGWGNKVASNVKVLESQSANWSTDEAKTVTAGLLDKYKSDNPQFIFAQNDEMGLGAAQAVDAAGLKGKVKIITIDGTKNALQALVDGDLSYVIEYNPIFGKETAQAVKDYLDGKTVEKDIEIESKTFDAASAKEALDNNTRAY
glycan array binding signal (z-score) [1]: -0.124
glycan array binding signal (z-score) [2]: 0.564
glycan array binding signal (z-score) [3]: -0.277
glycan array binding signal (z-score) [4]: -0.217
glycan array binding signal (z-score) [5]: 0.424
glycan array binding signal (z-score) [6]: -0.006
glycan array binding signal (z-score) [7]: 0.198
glycan array binding signal (z-score) [8]: -0.555
glycan array binding signal (z-score) [9]: -0.786
glycan array binding signal (z-score) [10]: 0.399
glycan array binding signal (z-score) [11]: -0.367
glycan array binding signal (z-score) [12]: 2.85
glycan array binding signal (z-score) [13]: 2.05
glycan array binding signal (z-score) (Gal(a1-3)Gal(b1-4)GlcNAc): -0.375
glycan array binding signal (z-score) [14]: 2.19
glycan array binding signal (z-score) (Gal(b1-3)Gal(b1-4)GlcNAc): 11.1
glycan array binding signal (z-score) (Gal(b1-3)GalNAc): 4.57
glycan array binding signal (z-score) [15]: 1.71
glycan array binding signal (z-score) [16]: 4.33
glycan array binding signal (z-score) [17]: 1.8
glycan array binding signal (z-score) [18]: -0.183
glycan array binding signal (z-score) [19]: 1.04
glycan array binding signal (z-score) [20]: -0.689
